# Data taken from PubChem BioAssay (Tox21).
# Where “and” joins values, the source holds several entries; their conditions need not be identical. Identical values can stand only once. Values without a mark were called inactive. Results filed as inconclusive are left out. A call without a number means that no potency is given here. Calls of active or inactive are those of the source. Unless noted, the call rests on the fitted dose curve; in most records, active means well fitted curve in the direction sought with a large enough effect in the repeat runs; inconclusive means weak or mixed curves; inactive means no such curve, though single readings can be large; an effect the other way counts as inactive or inconclusive.
# What was measured:
# [1] = qHTS assay for identifying genotoxic compounds that show differential cytotoxicity against isogenic chicken DT40 cell lines with known DNA damage response pathways - wild type cell line (AID 743012); further: nearly all actives have a fitted effect of over 60% in size; further: potency means the concentration at half of the fitted maximal effect
# Method in brief: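 First, wild type DT40 cells were plated at 300 per well and equilibrated about 0.5 h at 37 C/5% CO2. Next, compounds in DMSO were added and exposure lasted 40 h. Finally, CellTiter-Glo was added for 30 min at room temperature and luminescence recorded.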
# [2] = qHTS assay for identifying genotoxic compounds that show differential cytotoxicity against isogenic chicken DT40 cell lines with known DNA damage response pathways - Rad54/Ku70 mutant cell line (AID 743015); further: nearly all actives have a fitted effect of over 60% in size; further: potency means the concentration at half of the fitted maximal effect
# [3] = qHTS assay to identify small molecule antagonists of the androgen receptor (AR) signaling pathway - cell viability counter screen (AID 743033; further: nearly all actives have a fitted effect of over 45% in size)
# [4] = target: Androgen receptor (Homo sapiens) (UniProt P10275); assay: qHTS assay to identify small molecule antagonists of the androgen receptor (AR) signaling pathway (AID 743035; active means well fitted inhibition curve with a large enough effect in the signal ratio in the repeat runs, not every such curve was filed as active; the % refers to the signal ratio)
# Method in brief: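 Beta-lactamase FRET read (2 h RT incubation with LiveBLAzer B/G) following 16 h of compound plus R1881 treatment of AR-UAS-bla HEK293 cells, which had been pre-incubated 4 h at 37C.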
# [5] = target: Androgen receptor (Homo sapiens) (UniProt P10275); assay: qHTS assay to identify small molecule agonists of the androgen receptor (AR) signaling pathway (AID 743036; active means well fitted activation curve with a large enough effect in the signal ratio in the repeat runs, with a control signal flat, not every such curve was filed as active; the % refers to the signal ratio)
# Method in brief: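 Activation was read as beta-lactamase FRET signal from LiveBLAzer B/G substrate, added for 2 h at room temperature. Before that, GeneBLAzer AR-UAS-bla GripTite (HEK293) cells had 16 h compound exposure at 37C.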
# [6] = target: Androgen receptor (Homo sapiens) (UniProt P10275); assay: qHTS assay to identify small molecule agonists of the androgen receptor (AR) signaling pathway using the MDA cell line (AID 743040; further: nearly all actives have a fitted effect of over 20% in size)
# Method in brief: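 Luminescence from ONE-Glo, read after 30 min at room temperature, reflects MMTV-driven luciferase in MDA-kb2 cells (AR- and GR-responsive). Treatment lasted 16 h at 37C, 0% CO2.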
# [7] = qHTS assay to identify small molecule antagonists of the androgen receptor (AR) signaling pathway using the MDA cell line - cell viability counter screen (AID 743041; further: nearly all actives have a fitted effect of over 45% in size)
# Method in brief: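 Viability counter screen run alongside the AR antagonist reporter: cells seeded 5 h before compound, R1881 added, 16 h incubation at 37C without CO2, fluorescent CellTiter-Fluor signal quantified.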
# [8] = qHTS assay to identify small molecule antagonists of the thyroid receptor (TR) signaling pathway - cell viability counter screen (AID 743064); further: nearly all actives have a fitted effect of over 50% in size
# Method in brief: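 In-well cytotoxicity read by CellTiter-Fluor (30 min, 37 C) following 23.5 h exposure of GH3 cells bearing a TRE-luciferase sensor. Compounds were added alongside 1 nM (final) T3 to drive TR transactivation.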
# [9] = qHTS assay to identify small molecule antagonists of the thyroid receptor (TR) signaling pathway (AID 743065); further: nearly all actives have a fitted effect of over 55% in size; further: potency means the concentration at half of the fitted maximal effect
# Method in brief: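 GH3.TRE-Luc rat pituitary cells carrying two TR response elements driving luciferase were plated for 4 h, given compound plus 1 nM T3 (final), and incubated 23.5 h at 37 C. ONE-Glo luminescence measured reporter inhibition; CellTiter-Fluor fluorescence tracked cytotoxicity.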
# [10] = system: thyroid hormone receptor (rat, GH3 cells); assay: qHTS assay to identify small molecule agonists of the thyroid receptor (TR) signaling pathway (AID 743066; calls by dose curve)
# [11] = target: Estrogen receptor (Homo sapiens) (UniProt P03372); assay: qHTS assay to identify small molecule antagonists of the estrogen receptor alpha (ER-alpha) signaling pathway (AID 743069; active means well fitted curve in the direction sought with a large enough effect in the signal ratio in the repeat runs, not every such curve was filed as active; the % refers to the signal ratio)
# Method in brief: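 Estradiol-stimulated ER-alpha-UAS-bla HEK293 cells, 18 hr compound exposure at 37C. LiveBLAzer B/G substrate, 2 hr RT, fluorescence read.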
# [12] = qHTS assay to identify small molecule antagonists of the estrogen receptor alpha (ER-alpha) signaling pathway - cell viability counter screen (AID 743074; calls by dose curve;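 further: HEK293 cells carrying ER-alpha-UAS-bla reporter stimulated with 17beta-estradiol; nearly all actives have a fitted effect of over 45% in size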)
# [13] = target: Estrogen receptor (Homo sapiens) (UniProt P03372); assay: qHTS assay to identify small molecule agonists of the estrogen receptor alpha (ER-alpha) signaling pathway (AID 743075; calls by dose curve;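 further: HEK293 GripTite cells with ER-alpha and UAS-driven beta-lactamase reporter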)
# [14] = target: Estrogen receptor (Homo sapiens) (UniProt P03372); assay: qHTS assay to identify small molecule agonists of the estrogen receptor alpha (ER-alpha) signaling pathway using the BG1 cell line (AID 743079); details: BG1Luc4E2 cells, ERE-luciferase agonist, 22 h; further: nearly all actives have a fitted effect of over 20% in size
# [15] = qHTS assay to identify small molecule antagonists of the estrogen receptor alpha (ER-alpha) signaling pathway using the BG1 cell line (AID 743080; calls by dose curve;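 further: BG1 cells stimulated with 17beta-estradiol alongside compound; nearly all actives have a fitted effect of over 25% in size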)
# Method in brief: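 Luminescence from a 4×ERE-luciferase reporter in BG1-Luc-4E2 cells served as read-out. Cells, pre-cultured 5 days in stripped-serum phenol-red-free medium, were exposed to compound with 17beta-estradiol co-stimulation for 21.5 h at 37 C.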
# [16] = qHTS assay to identify small molecule antagonists of the estrogen receptor alpha (ER-alpha) signaling pathway using the BG1 cell line - cell viability counter screen (AID 743081);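 further: compound given together with 17beta-estradiol as the ER stimulus; nearly all actives have a fitted effect of over 45% in size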; further: potency means the concentration at half of the fitted maximal effect
# Aromatase (Homo sapiens) = Aromatase (Homo sapiens) (UniProt P11511); assay: qHTS assay to identify aromatase inhibitors (AID 743083); further: nearly all actives have a fitted effect of over 55% in size
# [17] = qHTS assay to identify aromatase inhibitors - cell viability counter screen (AID 743084);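 further: cells stimulated with testosterone during compound exposure; nearly all actives have a fitted effect of over 55% in size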
# [18] = qHTS assay for identifying genotoxic compounds that show differential cytotoxicity against isogenic chicken DT40 cell lines with known DNA damage response pathways - Rev3 mutant cell line (AID 743014); further: nearly all actives have a fitted effect of over 55% in size; further: potency means the concentration at half of the fitted maximal effect
# Sequence of Aromatase (Homo sapiens) (P11511 whole entry, looked up): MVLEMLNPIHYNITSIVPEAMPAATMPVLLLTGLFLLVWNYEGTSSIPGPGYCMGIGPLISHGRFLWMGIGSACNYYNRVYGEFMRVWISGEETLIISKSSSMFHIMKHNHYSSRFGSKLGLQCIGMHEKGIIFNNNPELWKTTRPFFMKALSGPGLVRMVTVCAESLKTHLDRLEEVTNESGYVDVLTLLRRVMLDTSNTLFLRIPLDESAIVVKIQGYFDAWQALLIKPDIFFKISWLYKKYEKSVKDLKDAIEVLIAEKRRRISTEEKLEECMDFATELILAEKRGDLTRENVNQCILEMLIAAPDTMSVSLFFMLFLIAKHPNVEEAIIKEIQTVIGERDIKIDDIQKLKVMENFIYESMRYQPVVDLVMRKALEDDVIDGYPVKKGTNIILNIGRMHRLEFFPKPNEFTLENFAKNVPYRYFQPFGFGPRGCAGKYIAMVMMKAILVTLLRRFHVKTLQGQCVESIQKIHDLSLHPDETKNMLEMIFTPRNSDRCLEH
# Sequence of Androgen receptor (Homo sapiens) (P10275 whole entry, looked up): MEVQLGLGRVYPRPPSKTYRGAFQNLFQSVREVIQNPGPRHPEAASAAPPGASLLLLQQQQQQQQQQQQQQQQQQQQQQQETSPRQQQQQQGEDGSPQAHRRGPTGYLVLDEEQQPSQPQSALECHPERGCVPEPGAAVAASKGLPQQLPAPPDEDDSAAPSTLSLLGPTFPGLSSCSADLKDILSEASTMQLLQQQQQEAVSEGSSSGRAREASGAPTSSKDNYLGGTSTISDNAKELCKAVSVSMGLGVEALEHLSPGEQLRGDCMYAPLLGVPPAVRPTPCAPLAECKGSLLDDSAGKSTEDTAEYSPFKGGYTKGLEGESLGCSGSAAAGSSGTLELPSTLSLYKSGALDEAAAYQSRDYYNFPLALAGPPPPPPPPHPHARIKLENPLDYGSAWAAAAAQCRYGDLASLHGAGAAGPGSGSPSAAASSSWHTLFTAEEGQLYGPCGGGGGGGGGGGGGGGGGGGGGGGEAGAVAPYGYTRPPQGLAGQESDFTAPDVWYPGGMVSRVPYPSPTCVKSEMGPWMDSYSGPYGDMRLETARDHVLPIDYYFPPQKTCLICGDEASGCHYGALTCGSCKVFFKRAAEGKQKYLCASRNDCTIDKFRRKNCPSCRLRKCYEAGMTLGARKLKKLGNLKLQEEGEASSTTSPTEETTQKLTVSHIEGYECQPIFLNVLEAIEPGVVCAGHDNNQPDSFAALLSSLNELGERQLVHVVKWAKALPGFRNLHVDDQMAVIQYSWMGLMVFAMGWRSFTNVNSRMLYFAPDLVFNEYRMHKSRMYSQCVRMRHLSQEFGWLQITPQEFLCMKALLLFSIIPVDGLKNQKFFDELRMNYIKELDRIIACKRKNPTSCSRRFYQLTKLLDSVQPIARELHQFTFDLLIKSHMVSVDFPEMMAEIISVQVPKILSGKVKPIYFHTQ
# Sequence of Estrogen receptor (Homo sapiens) (P03372 whole entry, looked up): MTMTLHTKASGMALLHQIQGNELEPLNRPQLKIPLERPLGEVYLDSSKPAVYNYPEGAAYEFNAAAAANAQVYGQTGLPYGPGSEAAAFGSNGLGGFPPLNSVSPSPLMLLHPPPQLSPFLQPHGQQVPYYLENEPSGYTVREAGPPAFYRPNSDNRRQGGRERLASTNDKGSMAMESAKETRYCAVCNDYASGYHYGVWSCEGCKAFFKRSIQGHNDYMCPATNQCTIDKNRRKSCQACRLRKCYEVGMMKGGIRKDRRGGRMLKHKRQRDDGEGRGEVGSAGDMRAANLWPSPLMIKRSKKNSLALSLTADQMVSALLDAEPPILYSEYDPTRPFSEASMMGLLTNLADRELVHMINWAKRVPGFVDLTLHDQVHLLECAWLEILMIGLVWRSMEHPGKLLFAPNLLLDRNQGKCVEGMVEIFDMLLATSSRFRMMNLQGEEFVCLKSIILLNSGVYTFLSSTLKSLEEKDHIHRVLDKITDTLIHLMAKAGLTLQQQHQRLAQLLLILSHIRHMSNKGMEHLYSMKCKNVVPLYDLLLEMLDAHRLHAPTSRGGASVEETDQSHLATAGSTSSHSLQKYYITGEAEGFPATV
SMILES,Potency [1],Potency [2],Potency [3],Potency [4],outcome [5],outcome [6],Potency [7],Potency [8],Potency [9],Potency [10],Potency [11],Potency [12],Potency [13],activation ([14]; at 32.5 µM (top of the series)),Potency [15],Potency [16],Potency (Aromatase (Homo sapiens)),Potency [17],Potency [18],activation ([14]; at 70.3 µM (top of the series))
CN(C)C(=O)Oc1cc(OC(=O)N(C)C)cc(C(O)CNC(C)(C)C)c1 (configuration not stated),inactive,inactive,inactive,inactive,inactive,inactive,inactive,inactive,inactive,inactive,inactive,inactive,inactive,-8.21%,inactive,inactive,inactive,inactive,,
O=C(O)CBr,inactive,inactive,inactive,,,,inactive,inactive,inactive,inactive,,inactive,,,,inactive,inactive,inactive,,
Cc1ccc2cc(C)ccc2c1,inactive,inactive,inactive,,,,inactive,,inactive,inactive,,inactive,,,,inactive,inactive,inactive,inactive,
C#CCOC(=O)/C=C(C)/C=C/CC(C)CCCC(C)C (configuration not stated),inactive,,inactive,,,,,inactive,,,,inactive,inactive,,inactive,inactive,inactive,inactive,inactive,
CCN[C@H](C)Cc1cccc(C(F)(F)F)c1,60.9 µM (active),54.3 µM (active),inactive,,,,inactive,,,inactive,inactive,inactive,inactive,,inactive,inactive,inactive,inactive,,-8.58%
Cn1c(CCCC(=O)O)nc2cc(N(CCCl)CCCl)ccc21,26.6 µM (active),,inactive,,,,inactive,inactive,,inactive,inactive,inactive,inactive,,inactive,1.06 µM (active),inactive,inactive,3.35 µM (active),-7.85%
C=CCN1CC[C@]23CCCC[C@H]2[C@H]1Cc1ccc(O)cc13,21.1 µM (active),inactive,inactive,,,,,,29.8 µM (active),inactive,,inactive,,,,inactive,inactive,inactive,,
C(COCC1CO1)OCC1CO1 (configuration not stated),6.86 µM (active),8.63 µM (active),inactive,,,,inactive,inactive,43.3 µM (active),inactive,inactive,inactive,inactive,,inactive,inactive,inactive,inactive,,0.393%
CCOC(=O)NC(C)(C)Cc1ccc(Cl)cc1,,,inactive,inactive,inactive,inactive,inactive,inactive,inactive,inactive,inactive,,inactive,,inactive,inactive,inactive,inactive,inactive,6.17%
C=CC1(C)OC(=O)N(c2cc(Cl)cc(Cl)c2)C1=O (configuration not stated),inactive,61.1 µM (active),inactive,,,,inactive,inactive,inactive,inactive,inactive,inactive,inactive,,inactive,inactive,inactive,inactive,,-20.8% and -18.1%
